# Most compounds without a hit are left out; they make up all but 27% or so of the library.
# EphB4 ephrin blk – EphB4-ephrin-B2 interaction antagonism. actives 0.15% (n = 97,000). P54760. EphB4 LBD / TNYL-RAW-Alexa532 peptide, fluorescence polarization. inhibition, % at 7 µM. AID 720;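 active = inhibition above the screen-wide mean inhibition plus 3 SD, cut at about 15% in these data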;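 also: 0% = DMSO wells and 100% = excess unlabeled TNYL-RAW peptide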
# CYP2C19 inh – human CYP2C19 inhibition. P33261. CYP2C19 Supersomes, luciferin-H EGE luminescence, 30 min. inhibition, % at 5 µM. actives 21% (n = 96,000);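 active = CYP2C19 inhibition above a set limit at 5 µM in the primary screen, cut at about 50% in these data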;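 also: plate controls were negative control wells for no effect and 2.5 mM tranylcypromine positive control for full effect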
# CYP2C9 activ – activators of human CYP2C9. recombinant CYP2C9, luciferin-H conversion, luminescence; active compounds read high; factor 1 = untreated enzyme, 0 = blocked. activation factor at 5 µM. actives 1.4% (n = 96,000). AID 1024;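 active = activation factor of 2 or more for CYP2C9 at a 5 µM dose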;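 also: 0 = sulfaphenazole-blocked wells and 1 = vehicle-only wells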
# Target sequence (P11712 whole entry, looked up): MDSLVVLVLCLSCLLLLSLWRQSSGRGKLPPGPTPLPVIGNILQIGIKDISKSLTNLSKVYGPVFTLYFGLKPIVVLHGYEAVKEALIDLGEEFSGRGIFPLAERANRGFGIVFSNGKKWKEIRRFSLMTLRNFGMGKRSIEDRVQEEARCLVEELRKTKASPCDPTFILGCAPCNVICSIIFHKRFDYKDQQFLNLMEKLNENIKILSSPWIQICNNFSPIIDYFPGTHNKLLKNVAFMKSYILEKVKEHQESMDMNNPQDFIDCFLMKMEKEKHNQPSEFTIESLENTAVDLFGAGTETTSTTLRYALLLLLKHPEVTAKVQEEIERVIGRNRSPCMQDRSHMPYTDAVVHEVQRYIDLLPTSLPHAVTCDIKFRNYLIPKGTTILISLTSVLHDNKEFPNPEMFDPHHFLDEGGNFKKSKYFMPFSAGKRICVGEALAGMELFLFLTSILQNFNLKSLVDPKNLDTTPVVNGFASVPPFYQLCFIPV
# CYP2C19 activ – increases human CYP2C19 enzyme activity; recombinant CYP2C19, luciferin-H EGE luminescence; active compounds read high; 0 = fully inhibited enzyme, 1 = untreated enzyme; AID 1025; 96,000 tested, under 10 active; activation factor at 5 µM;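 active = activation factor of at least 2 at 5 µM in the primary screen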;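 also: 0 = wells with 2.5 mM tranylcypromine and 1 = vehicle-only wells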
# CYP2C9 inhib – human CYP2C9 inhibition. P11712. CYP2C9 Supersomes, luciferin-H conversion, luminescence. inhibition, % at 5 µM. actives 20% (n = 96,000). AID 777;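 active = blocking of liver enzyme CYP2C9 beyond about 50% at 5 µM, limit read from the data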
# Numbers without * were called inactive; . = no result shown.
SMILES,EphB4 ephrin blk,CYP2C19 inh,CYP2C9 activ,CYP2C19 activ,CYP2C9 inhib
CC(C)COc1ccc(-c2nn(-c3ccccc3)cc2C(=O)Nc2nccs2)cc1,-3,16,0.6,0.8,37
O=C(CCC(=O)c1cccs1)NC(c1ccccc1)c1ccccc1,4,74*,0.5,0.3,55*
CCOC(=O)c1ccc(NC(=O)C2CCN(C(=O)c3ccc(OC)c(OC)c3)CC2)cc1,7,.,.,.,.
Nc1c(-c2ccccc2)cnn1-c1cccc([N+](=O)[O-])c1,2,18,0.9,0.8,9
CCn1c(-c2ccccc2Cl)nn(CC(=O)Nc2ccccc2OC)c1=S,7,91*,1.3,0.1,-31
Cc1nn(-c2ccc(Cl)cc2)c(N)c1C(O)(CSc1nccn1C)C(F)(F)F (configuration not stated),.,75*,0.1,0.3,87*
CC1CC(C)CN(CC(=O)N2CCc3[nH]c4ccccc4c3C2)C1 (configuration not stated),-1,66*,0.5,0.3,48
CCOC(=O)Nc1cccc(OCC(=O)Nc2ccc(OC)cc2OC)c1,1,.,.,.,.
CC1=C(C(=O)NCc2ccccc2)C(c2ccccc2OCC(N)=O)NC(=O)N1 (configuration not stated),11,-6,0.5,1.1,45
O=c1nc(-c2ccccc2)cc(-c2ccccc2)[nH]1,.,32,0.7,0.7,26
COc1ccc(C2N(c3cc(Cl)ccc3OC)C(=O)C3CCCN32)cc1 (configuration not stated),4,77*,1.8,0.2,-85
COc1ccc(-c2n[nH]c(=S)n2C2CCCCC2)cc1,2,79*,0.7,0.2,31
O=C(CS(=O)(=O)c1c[nH]c2ccccc12)N1CCCc2ccccc21,-1,94*,1.8,0.1,-81
CCOC(=O)CC(=O)CSc1nc2cc(C)ccc2cc1C,1,-12,1,1.1,5
O=c1[nH]c(SCC2CCCCO2)nc2ccccc12 (configuration not stated),3,.,.,.,.
O=C(c1nc2ncccn2n1)N1CCN(c2ccccc2)CC1,6,-18,1.3,1.2,-27
C=CCNC(=O)CCCOc1ccc(C)cc1,1,73*,0.4,0.3,60*
Fc1ccccc1Cn1nnc(-c2ccc3c(c2)OCO3)n1,8,76*,0.4,0.2,58*
NC(=O)c1ccc(C2SCC(=O)N2Cc2ccccc2)cc1 (configuration not stated),-5,23,0.8,0.8,16
Cc1cc(C)cc(OC(C)c2ccnc3nc(/N=C/N(C)C)nn23)c1 (configuration not stated),-7,23,0.8,0.8,17
O=C(NC1CCCC1)C(c1cccs1)N(Cc1ccco1)C(=O)c1csnn1 (configuration not stated),4,25,0.9,0.7,11
COc1ccc(S(=O)(=O)N(CC(=O)Nc2cc(C)on2)Cc2ccccc2)cc1,2,81*,1,0.2,1
O=C1CC(SCc2nc3ccccc3[nH]2)C(=O)N1c1ccc(F)c(Cl)c1 (configuration not stated),2,52*,0.7,0.5,32
COc1ccc(OC)c(NC(=O)Cc2coc3cc(C)cc(C)c23)c1,1,75*,0.4,0.2,55*
c1ccc(CNCC2COc3ccccc3O2)cc1 (configuration not stated),-1,.,.,.,.
SMILES,EphB4 ephrin blk,CYP2C19 inh,CYP2C9 activ,CYP2C19 activ,CYP2C9 inhib
O=C1C(Nc2cccc(O)c2)=C(N2CCCCC2)C(=O)c2ccccc21,4,39,0.4,0.6,62*
Cc1cc2ncn(-c3ncnc4sc5c(c34)CCCC5)c2cc1C,-1,83*,0.3,0.2,66*
Cc1ccc(S(=O)(=O)Nc2ccc(S(=O)(=O)N3CCCC3)cc2)cc1,3,68*,0,0.3,98*
CCC(Sc1ccc2nnc(-c3ccc(OC)c(OC)c3)n2n1)C(=O)O (configuration not stated),2,-16,1.1,1.2,-5
Cc1nc(N)nc(OCC(F)(F)C(F)F)c1Br,-6,19,0.8,0.8,21
COc1ccccc1N1CCN(S(=O)(=O)c2ccc(Cl)s2)CC1,2,97*,0,0,96*
Cc1cc(C(=O)Nc2ccccc2C#N)n(-c2ccccc2)n1,-8,41,0.4,0.6,57*
